From PMC7819943, “Rice protein-binding microarrays: a tool to detect cis-acting elements near promoter regions in rice” come the findings set out here.

Over roughly 39,000 sequences, “fluorescence intensity (a.u.)” has its median near 4,300; the highest 2% begin near 39,000. What follows is part of a selection rich in the highest values, with near analogues and random picks from the rest.

For this test, the target named is T1, OsSMF1 (Oryza sativa, UniProt Q6ZLB0 1-436).
T1 sequence: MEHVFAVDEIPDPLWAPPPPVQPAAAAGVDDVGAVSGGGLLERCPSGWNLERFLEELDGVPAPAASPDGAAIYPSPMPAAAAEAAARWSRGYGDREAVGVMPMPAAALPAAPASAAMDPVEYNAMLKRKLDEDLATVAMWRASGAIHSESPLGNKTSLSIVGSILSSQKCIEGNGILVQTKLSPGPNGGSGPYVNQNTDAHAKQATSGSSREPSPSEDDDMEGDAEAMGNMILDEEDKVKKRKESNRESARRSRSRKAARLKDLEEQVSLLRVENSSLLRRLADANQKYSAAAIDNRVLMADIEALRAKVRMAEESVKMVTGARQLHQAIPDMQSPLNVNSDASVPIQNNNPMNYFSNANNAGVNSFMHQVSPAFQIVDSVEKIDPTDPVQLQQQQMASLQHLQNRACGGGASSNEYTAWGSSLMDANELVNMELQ
Kind of test: protein-binding microarray (RPBM); PBS, 2% BSA, 51.3 ng/ul salmon testes DNA, 50 uM zinc acetate, 200 nM TF, 25 C, 1 h; high values mean tight binding. Particulars: protein: recombinant; tags: N-terminal polyhistidine and DsRed monomer fusion (pET32a); chain copies: 2; label: CyDye5-dUTP incorporated in the synthesized complementary strand; 3' TTTTT single-stranded linker to array surface; dsDNA, one strand shown. The procedure, abridged:
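Transcription factors, each fused N-terminally to a polyhistidine tag and DsRed, were expressed in E. coli BL21-CodonPlus and purified on Ni–NTA. A custom Agilent array was made double-stranded by primer extension with Cy5-dUTP and blocked with 2% BSA. It was incubated with 200 nM protein in PBS, 2% BSA, salmon testes DNA and 50 µM zinc acetate at 25 °C for 1 h, then washed. The binding signal is per-feature fluorescence intensity (arbitrary units) read on an Axon 4000B scanner.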
Take “GGATTTAACACTAGAGACCCTAATTTTGCTGCTCAGGCGACGGAGTCACCTAGTGCAG”: the binding signal was 28500 fluorescence intensity (a.u.).
Turning to “CAAATACTAAATGATTTCAAATGAAAACGTCATCAACAACCGGAGTCACCTAGTGCAG”, the binding signal is 3560 fluorescence intensity (a.u.).
The value for “CTTCTCTTATTGTTTGTGTCATTTTCATTTATGTCCTTGTCGGAGTCACCTAGTGCAG” was 3940 fluorescence intensity (a.u.); that for “TTATTTATAACTGATCTAATAGCCAATTCACACAATAATTCGGAGTCACCTAGTGCAG” was 13700 fluorescence intensity (a.u.).
The result for “ACATCTAAAAGTAACTTGAGTTTTCTAAGCAACACATAAGCGGAGTCACCTAGTGCAG” reads 24700 fluorescence intensity (a.u.); that for “ATTGTACACAACAAATTGAAATTTTCAATTCAACTTTTAACGGAGTCACCTAGTGCAG”, 43200 fluorescence intensity (a.u.); that for “TGACCTACTTGCACTTATAATTTATAGTATTATGATGTGTCGGAGTCACCTAGTGCAG”, 3290 fluorescence intensity (a.u.).
The value for “GTAGAAGACCGGCGGAAAGTGTGAGGAGGGTGACAAGGGGCGGAGTCACCTAGTGCAG” was 3420 fluorescence intensity (a.u.).
Consider “TTGGAGGGGAAGCTATCGTGTATCCACTGCGGAGCACGGCCGGAGTCACCTAGTGCAG”, for which the binding signal was 3650 fluorescence intensity (a.u.).
On to “CACCTATCCATCCATCCATGTGTGGTGTCGTGTCAGCGTTCGGAGTCACCTAGTGCAG”, for which the binding signal was 6950 fluorescence intensity (a.u.).
Consider “AGTGCCTATGTGGCGTTGACGTGGCGCTTACGTGGCAATTCGGAGTCACCTAGTGCAG”, for which the binding signal is 27500 fluorescence intensity (a.u.).
With “GGGCCCCACAACCACCCCATAAATAAAGCAACACAACAACCGGAGTCACCTAGTGCAG”, the binding signal is 53000 fluorescence intensity (a.u.).
Regarding “GTTGTTGATGTGATTGTGTGTATTCAAGTAGAGATTGGGTCGGAGTCACCTAGTGCAG”, the binding signal is 3240 fluorescence intensity (a.u.).
Turning to “ACACTACCAATAGCTGGTACTTATTCAGCACAATAAGCTACGGAGTCACCTAGTGCAG”, the binding signal is 46400 fluorescence intensity (a.u.).
Regarding “ATCGATCGATCAATTGGCCAAGGCGGCAAACGGCGGCGGCCGGAGTCACCTAGTGCAG”, the binding signal was 4060 fluorescence intensity (a.u.).
In the case of “CCTAAATAAGCTAGCAAAATAGCCAATGCCAGCCAATATTCGGAGTCACCTAGTGCAG”, the binding signal is 28300 fluorescence intensity (a.u.).
In the case of “AGCTTCGCACTGGGCACGTGTGCCTGTGTGTGGGAGTCAGCGGAGTCACCTAGTGCAG”, the binding signal was 4070 fluorescence intensity (a.u.).
With “TAACCATGTAATTCCTCTGAAAATCCACAGATGAACTAGCCGGAGTCACCTAGTGCAG”, the binding signal is 3360 fluorescence intensity (a.u.).
The value for “GGGTCATATAGAGACGACGATCAAATTTACCTTATTTTAACGGAGTCACCTAGTGCAG” was 3240 fluorescence intensity (a.u.).
Take “CGTACAACGGGTGTGTGTTTGGAGCCTGTAGCATGTGGTGCGGAGTCACCTAGTGCAG”: the binding signal was 4250 fluorescence intensity (a.u.).
Take “ATTTATCATTATTAACTAATAATAACATTGATGTAATTAACGGAGTCACCTAGTGCAG”: the binding signal is 3400 fluorescence intensity (a.u.).
As to “TGCCAATGGTGTGTGCAATTGCAACATGCGTTTGGTTGTGCGGAGTCACCTAGTGCAG”, the binding signal is 4100 fluorescence intensity (a.u.).
Consider “CCAAACTAAGAGTGTTCAAGGGGAGGGGAAAAGAGAAGATCGGAGTCACCTAGTGCAG”, for which the binding signal was 3660 fluorescence intensity (a.u.).
Regarding “GGGCAGCGTGTACAAGCCGGACAACGTGTCGCCGCCGGAGCGGAGTCACCTAGTGCAG”, the binding signal was 3340 fluorescence intensity (a.u.).
The result for “CTGCGTTACTTCGACATTGCCCGACGTGTTGACTGTGTTGCGGAGTCACCTAGTGCAG” reads 4070 fluorescence intensity (a.u.).
Take “ATAAAGTCCTTATCGGACACTAAACGCACTTTCCTAAAGACGGAGTCACCTAGTGCAG”: the binding signal was 39200 fluorescence intensity (a.u.).
On to “TCACCGGTCTCATCCCCGTCATATGCATCCTTATCTCCAACGGAGTCACCTAGTGCAG”, for which the binding signal was 4020 fluorescence intensity (a.u.).
Turning to “CAAACAAGGACCGTAGACACTCTAACCAACCCCAATAACACGGAGTCACCTAGTGCAG”, the binding signal is 31300 fluorescence intensity (a.u.).
As to “ATTTTGACTGATGTGACGTTTGCGTGGCTGGTTTGATTAGCGGAGTCACCTAGTGCAG”, the binding signal was 4770 fluorescence intensity (a.u.).
Regarding “AACTTTCATAAGCAAAATATCAAACGACTTATAATTTTATCGGAGTCACCTAGTGCAG”, the binding signal was 26300 fluorescence intensity (a.u.).
“CGGCCTATAAGTACTCCATCCCGCCGGCCGGCCGGTGACTCGGAGTCACCTAGTGCAG”: the binding signal was 3370 fluorescence intensity (a.u.).
“TGCTACATAAGTGACACGTCAACACCACGTTGTATAAAGACGGAGTCACCTAGTGCAG”: the binding signal was 53700 fluorescence intensity (a.u.).
As to “TACAGCGTCATTGCAAGAATGGTGACGGGGTTTGAGGTTGCGGAGTCACCTAGTGCAG”, the binding signal is 6110 fluorescence intensity (a.u.).
Take “AGTATGAAAGACCTGAGGATGACCCGGATTATATTCCTATCGGAGTCACCTAGTGCAG”: the binding signal was 3320 fluorescence intensity (a.u.).
The value for “ACAAAGGAGAAGAAGCCATGATGTGGAGTTGGCCGGTGGCCGGAGTCACCTAGTGCAG” was 3800 fluorescence intensity (a.u.); that for “AAATCCTTGTCTTCCCACGCTGACGCTGCTGTGTCCAGGTCGGAGTCACCTAGTGCAG” was 4530 fluorescence intensity (a.u.).
The value for “TCGGCGGCGAACTTCCCCGCCGACGTGCCAGATCTCAAACCGGAGTCACCTAGTGCAG” was 4610 fluorescence intensity (a.u.); that for “TCCACATGCTAATTTGTGGTGTCAGATACCTGAATACTCCCGGAGTCACCTAGTGCAG” was 41400 fluorescence intensity (a.u.).
The value for “AATTTGGATTTGAATTATATCTGATTCAAATTTGAATTTGCGGAGTCACCTAGTGCAG” was 3270 fluorescence intensity (a.u.); that for “CAATCATCAGCCACGTCCGCCGCCGCTTCAGCTGGATCGGCGGAGTCACCTAGTGCAG” was 4290 fluorescence intensity (a.u.).
Regarding “ATTTAATAACTTCTATGGACAATATGTGCCCTGAAACTACCGGAGTCACCTAGTGCAG”, the binding signal was 48800 fluorescence intensity (a.u.).
The result for “ATCGTCGTCGCCGCCGCCTCCCATGTCGTTGCTGTCGCCGCGGAGTCACCTAGTGCAG” reads 3240 fluorescence intensity (a.u.).
